Hit rate of the full screen: of about 2,100 compounds, about 1,100 (52%) were called active. Another 29% or so got no clear call; they are omitted. The call rests on the fitted dose curve; in most records, active means well fitted inhibition curve with a large enough effect; inconclusive means small, poorly fitted or top-dose-only effect; inactive means no such curve, though single readings can be large or run the other way. So high a share suggests a set chosen from earlier hits. This is one part of the list.
molecular target: DNA dC->dU-editing enzyme APOBEC-3F (Homo sapiens) (UniProt Q8IUX4); assay: qHTS for inhibitors of Vif-A3F interactions: Cherry picks counterscreen; conditions: HeLa A3F-eYFP/Vif cells, eYFP fluorescence, 24 h; series mostly up to 46.1 µM; activity, negative = inhibitor: at the top concentration; further: nearly all actives have a fitted effect of over 65% in size
Description: The recent discovery and characterization of host restriction factors, which provide a potent defense to invading retroviruses, has provided new targets for antiviral drug development. APOBEC3G (A3G) and APOBEC3F (A3F) are potent cytidine deaminases that block HIV-1 replication; HIV-1 expresses the Vif protein, which counteracts A3G and A3F by binding to them and inducing their proteasomal degradation. The Vif-A3G and Vif-A3F interactions provide two potential targets for development of small molecules which can interfere with the ability of Vif to degrade A3G or A3F. […] To identify inhibitors that can interfere with Vif mediated degradation of A3G and A3F, we have developed Hela cell lines that stably express A3G or A3F tagged with eYFP at the C-terminal end (A3G-eYFP or A3F-eYFP, respectively) and Vif. In the absence of an inhibitor, Vif induces degradation of A3G-eYFP and A3F-eYFP, and the cells are not fluorescent. In the presence of an inhibitor, it is expected that Vif will be unable to degrade A3G-eYFP and/or A3F-eYFP, resulting in an increase in yellow fluorescence. In this counterscreen assay, Vif A3F was screened against the cherry picks ordered from the MLSMR. NIH Chemical Genomics Center [NCGC] NIH Molecular Libraries Probe Centers Network [MLPCN] MLPCN Grant: MH093245 Assay Submitter (PI): Vinay Pathak, National Cancer Institute
A3F-Vif cells were harvested from T225 flask and resuspended in phenol free OPTI-MEM medium with 5% FBS. Then 5 uL of 140,000 cells/mL resuspended cells was dispensed into each well of low base Aurora COC 1,536-well plates (black walled, clear bottom) using a Multidrop Combi dispenser. After overnight culture at 37 deg C with 5% CO2, a total of 23 nL of compounds at 5 selected concentrations from the NPC or positive control (2 mM stock of MG132) in DMSO was transferred to each well of the assay plate using a pintool (Kalypsys, San Diego, CA), and the plates were further incubated at 37 deg C with 5% CO2 for 24 hours. After that, the plates were measured on Acumen Explorer (TTP Lab Tech). The fluorescence was detected by 488 nm/Ex and […].
On the % scale 0 is the no-effect control and ±100 the full control effect; potency means the concentration at half of the fitted maximal effect.

DNA dC->dU-editing enzyme APOBEC-3F (Homo sapiens), sequence (Q8IUX4 whole entry, looked up): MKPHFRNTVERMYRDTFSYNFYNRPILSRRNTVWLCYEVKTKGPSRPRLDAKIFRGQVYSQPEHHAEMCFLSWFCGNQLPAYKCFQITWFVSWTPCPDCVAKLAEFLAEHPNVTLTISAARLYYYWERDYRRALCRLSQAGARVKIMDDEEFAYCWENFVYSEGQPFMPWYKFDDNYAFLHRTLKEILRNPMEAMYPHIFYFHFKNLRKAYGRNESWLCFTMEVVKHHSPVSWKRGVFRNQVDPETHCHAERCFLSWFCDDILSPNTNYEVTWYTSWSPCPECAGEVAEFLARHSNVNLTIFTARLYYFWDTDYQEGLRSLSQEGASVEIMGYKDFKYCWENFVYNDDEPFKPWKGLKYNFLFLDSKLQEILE

SMILES	Potency	activity, negative = inhibitor
COc1cc(C(=O)NCCOc2cc(C)cc(C)c2)cc(OC)c1OC	2.8 µM (active)	
COC(=O)Cn1c(C)c(/C=C/c2cc[n+](C)cc2)c2ccccc21	9.2 µM (active)	
CCOc1cc(/C=C2\CCC/C(=C\c3cc(Cl)c(O)c(OCC)c3)C2=O)cc(Cl)c1O	12.5 µM (active)	
O=C1COc2ccc(C(=O)CSc3nc4ccccc4c(=O)n3-c3ccc(Cl)c(Cl)c3)cc2N1	23.1 µM (active)	
N=C1/C(=C\c2coc3ccccc3c2=O)C(=O)N=C2SC(c3ccncc3)=NN12	20.6 µM (active)	
Cc1nn(-c2ccc(F)cc2)c(Cl)c1/C=C1\C(=O)Nc2ccccc21	5.59 µM (active)	
CCS(=O)(=O)C1=NN2C(=N)/C(=C\c3ccc(SCc4ccco4)o3)C(=O)N=C2S1		11.1% (inactive)
N#Cc1c(C(F)(F)F)cc(-c2cccs2)nc1SCC(=O)Nc1cccc(Cl)c1		-0.0178% (inactive)
Cc1ccc2[nH]c(C)c(/C=C/c3cc[n+](C)cc3)c2c1	1.77 µM (active)	
O=C(/C=C/c1cccs1)NCc1ccc2c(c1)OCO2		-0.325% (inactive)
Cc1cccc2[nH]cc(/C=C3/C=Nc4ccccc43)c12	20.6 µM (active)	
S=c1[nH]cnc2sc(-c3ccccc3)cc12		8.41% (inactive)
CCOc1ccc(C(=O)COC(=O)Cc2n[nH]c(=O)c3ccccc23)cc1	4.44 µM (active)	
CNC(=S)N/N=C(\C)c1ccc(Cl)s1		3.84% (inactive)
COc1ccc(-c2n[nH]c3c2CN(C(=O)c2ccc(OC)c(OC)c2)CC3)cc1	4.44 µM (active)	
COc1cccc(C(=O)Nc2ccc(N3CCCC3)cc2)c1	5.59 µM (active)	
C/C(=N\NC(=S)NC(C)C)c1ccc(C(C)(C)C)cc1		-3.08% (inactive)
CN(C)c1ccc(/C=C(/C#N)C(=O)Nc2nc3c(s2)CCN(Cc2ccccc2)C3)cc1	0.314 µM (active)	
CCN(CC)c1nc(C=Cc2ccc(N(C)C)cc2)c2nccnc2n1	0.58 µM (active)	
COc1cc(C(=O)c2ccc3c(c2)OCO3)cc(OC)c1OC	7.04 µM (active)	
CC(=O)c1cccc(-c2ccnc3c2CC(C(=O)NCC2CCOCC2)O3)c1 (stereo not drawn)	4.44 µM (active)	
Cc1nnc(NC(=O)CSc2nc(C(C)C)nc3ccccc23)s1	8.86 µM (active)	
COc1cc(OC)c(/C=C/c2ccc3ccccc3[n+]2C)c(OC)c1	11.6 µM (active)	
CN(C)c1ccc(/C=C2\Oc3ccc(C#Cc4cccc(N)c4)cc3C2=O)cc1	15.8 µM (active)	
CN1C(=S)N(c2cccnc2)C(=O)/C1=C\c1ccc(N(C)C)cc1	9.94 µM (active)	

SMILES	Potency	activity, negative = inhibitor
CC(C)CN(CC(C)C)S(=O)(=O)c1ccc(C(=O)Nc2sc3c(c2C(N)=O)CCN(C(C)C)C3)cc1	20.6 µM (active)	
COC(=O)c1sc2cc([N+](=O)[O-])cc(SCC(C)C)c2c1N	11.6 µM (active)	
O=C1OC(/C(=C\Nc2cc(Cl)ccc2O)[N+](=O)[O-])c2ccccc21 (stereo not drawn)		-22.5% [at 36.9 µM] (inactive)
Nc1c(C(=O)N/N=C/c2ccc(F)cc2)oc2nc(-c3ccccc3)cc(-c3ccco3)c12	14 µM (active)	
CCOc1ccc(Cn2c3ccc(OC)cc3c3nc4ccccc4nc32)cc1	18.4 µM (active)	
CCN1CCc2c(sc(-n3cccc3)c2C(C)NC(=O)Nc2ccc(C(=O)OC)cc2)C1 (stereo not drawn)		8.59% (inactive)
CCOc1cc(/C=C(\C#N)c2nc(-c3cccs3)c(NC(C)=O)s2)ccc1O		39.2% (inactive)
ClCc1nc2ccccc2n1Cc1ccccc1	18.4 µM (active)	
CCOC(=O)c1c(C)sc(-c2c(-c3ccccc3)[nH]c3[nH]c(=O)[nH]c(=O)c23)c1O	23.1 µM (active)	
CN(C)c1ccc2ccc3cccc4ccc1c2c34	13 µM (active)	
Cc1ccc(C(=O)NN(C)c2nc3ccccc3nc2C(F)(F)F)cc1	2.8 µM (active)	
COc1ccccc1Nc1nnc(SCC2CCCCO2)s1 (stereo not drawn)	14 µM (active)	
CCOC(=O)c1ccc(N=Nc2c(C)c(C#N)c(O)[nH]c2=O)cc1		-26.8% (inactive)
C(=C\c1c[nH]c2ccccc12)/c1nccc2ccccc12	18.4 µM (active)	
CN(C)c1ccc(/C=C/c2ccnc3cc(Cl)ccc23)cc1	2.91 µM (active)	
Cc1ccc2ccc3cc(C(=O)Nc4ccc(C)c(F)c4)nc3c2[nH]1	18.4 µM (active)	
COc1ccc(/C=N/NC(=O)c2cccnc2)cc1COc1ccc(NC(C)=O)cc1	12.5 µM (active)	
CC(C)COc1ccc(C(=O)N/C(=C/c2cccc([N+](=O)[O-])c2)C(=O)O)cc1		-5.47% [at 36.9 µM] (inactive)
O=C1S/C(=C/c2ccc(N3CCOCC3)o2)C(=O)N1Cc1ccc(F)cc1	5.59 µM (active)	
Cc1nnc(NC(=O)c2sc3nc(-c4cccs4)cc(C(F)(F)F)c3c2N)s1	6.51 µM (active)	
COc1ccc(-c2csc(NC(=S)NC(=O)/C=C/c3ccco3)n2)cc1Br	6.27 µM (active)	
O=C1[C@@H]2[C@@H](CN3CN(c4ccccc4)N=C(c4ccccc4)[C@@]23c2ccccc2)C(=O)N1c1ccccc1		15.5% (inactive)
COc1ccccc1-c1noc(-c2ccc(NCc3ccco3)c([N+](=O)[O-])c2)n1	18.4 µM (active)	
CN1C(=O)c2cccc(NCCCN3C(=O)c4ccccc4C3=O)c2C1=O	18.4 µM (active)	
Cc1ccc2nc(-c3ccccn3)c(Nc3ccccc3C)n2c1		3.66% (inactive)

SMILES	Potency	activity, negative = inhibitor
COc1ccc(NC(=O)/C(C#N)=C/C=C/c2ccco2)cc1	6.27 µM (active)	
Cn1cccc1/C=C1\SC(=Nc2ccccc2)NC1=O	5.59 µM (active)	
COc1ccc(C(=O)Nc2cc(C(C)=O)c(/C=C/N(C)C)oc2=O)cc1	12.5 µM (active)	
N#C/C(=C/c1ccc(N2CCCCCC2)o1)c1ccc(Cl)cc1	3.66 µM (active)	
CCOc1ccc(C(C)=O)cc1COc1cccnc1[N+](=O)[O-]	9.94 µM (active)	
CC(C)(C)c1ccc(-c2csc(NC(=O)CN3C(=O)NC4(CCCCC4)C3=O)n2)cc1		-14.8% (inactive)
Nc1c(C(=O)Nc2nc3ccccc3s2)sc2nc(-c3cccs3)ccc12	18.4 µM (active)	
O=c1[nH]c(NCc2ccco2)nnc1Cc1ccccc1Cl	12.5 µM (active)	
CCOC(=O)Cn1c(=O)c(-c2cc(Br)ccc2N)nc2ccccc21	11.6 µM (active)	
Cc1cc(C)c[n+](-c2nc3ccccc3nc2[N-]S(=O)(=O)c2ccc(Br)s2)c1	9.2 µM (active)	
COc1ccc(-n2c(O)c(/C=N/NS(=O)(=O)c3cc(C)ccc3C)c3ccccc3c2=O)cc1OC	13 µM (active)	
CN(C)c1ccc(C=C2SC(=S)N(Cc3ccco3)C2=O)cc1	3.96 µM (active)	
COc1ccc2nc3ccccc3nc2c1NC(=O)c1ccc(Br)cc1	16.4 µM (active)	
COc1cccc(Cn2c(-c3nonc3N)nc3ccccc32)c1	1.58 µM (active)	
N#C/C(=C/c1ccc(N2CCCCC2)o1)c1cccc(F)c1	4.11 µM (active)	
O=C(c1ccccn1)C1CCCN(Cc2cn[nH]c2-c2cc3ccccc3o2)C1 (stereo not drawn)		5.43% [at 36.9 µM] (inactive)
CC1(C)Cc2nc3sc4c(=O)n(CC(=O)NCc5ccccc5)cnc4c3cc2CO1	2.23 µM (active)	
Cc1ccc(-c2nc(SCCOc3ccccc3C)n3[nH]c(=O)cc3n2)cc1		4.56% (inactive)
COc1ccccc1/C=N/NC(=O)c1cc2c(OC)c(OC)ccc2[nH]1	9.94 µM (active)	
c1ccc2[nH]c(NN=C3CCCCCC3)nc2c1		-14.5% (inactive)
CSc1nc(N)c(C#N)c(-c2ccccc2Cl)c1C#N		-26.6% [at 36.9 µM] (inactive)
CC(=O)Nc1ccc(NC(=O)C/C(C)=N/NC(N)=S)cc1		16% (inactive)
CCOC(=O)/C=c1\s/c(=C\c2c(OC)ccc3ccccc23)c(=O)n1CC(=O)NCC1CCCO1 (stereo not drawn)	4.61 µM (active)	
O=C(NCc1ccccc1Cl)c1cccc2c1C(=O)c1ccc(-c3ccc(OC(F)(F)F)cc3)cc1S2(=O)=O	16.4 µM (active)	
Oc1ccc(C=NNC(=S)Nc2ccc(F)cc2)c(O)c1		-1.61% (inactive)

SMILES	Potency	activity, negative = inhibitor
CC[n+]1c(C=C2C=C(C)OC(C)=C2)sc2ccccc21	4.61 µM (active)	
Cc1ccc2nc(SCC(=O)Nc3ccc4sc(C)nc4c3)c(C#N)cc2c1	16.4 µM (active)	
Nc1c(C(=O)c2ccccc2)sc2snc(SCC(=O)c3ccccc3)c12	15.8 µM (active)	
C=C(C)CNC(=S)N/N=C1\CCCCc2ccccc21		2.63% (inactive)
CCN1C(=O)/C(=C/C=C2\N(CC)c3cc(S(=O)(=O)N(C)C)ccc3N2c2ccccc2)SC1=S	6.27 µM (active)	
COc1cccc2sc(Nc3nc(-c4cc5ccccc5oc4=O)cs3)nc12	3.14 µM (active)	
COc1ccc2oc(=Nc3ccccc3)c(-c3nc4ccccc4[nH]3)cc2c1	20.6 µM (active)	
Cc1cc(C)nc(NC(=S)Nc2cccc(Cl)c2Cl)c1		-15.2% (inactive)
COc1ccc(-n2nnnc2-c2ccccc2)cc1	2.5 µM (active)	
COc1ccc(C2=CC(c3ccc(N(C)C)cc3)n3nnnc3N2)cc1 (stereo not drawn)	16.4 µM (active)	
O=C(NC(=S)Nc1ccc(-c2ccccc2)cc1)c1ccccc1		10.7% (inactive)
COc1ccc(C2=NOC(C(=O)NCc3ccc(F)cc3)C2)cc1OC (stereo not drawn)	5.59 µM (active)	
O=C1/C(=C\c2cc([N+](=O)[O-])ccc2O)SC(=S)N1Cc1ccc(Cl)cc1	9.2 µM (active)	
O=C(c1[nH]c(C(F)(F)F)nc1-c1ccccc1)N1CCN(c2ccccc2)CC1	2.23 µM (active)	
C(=Cc1c[nH]c2ccccc12)c1ccc2ccccc2n1	18.4 µM (active)	
CNc1cncc(-c2cc(C)c(O)c(C)c2)n1	4.44 µM (active)	
COc1ccccc1C1c2ccc3ccccc3c2Oc2ncn(CCN(C)C)c(=N)c21 (stereo not drawn)	15.8 µM (active)	
Cc1ccc(CNC(=O)c2ccc3c(c2)NC(=O)C(CS(=O)(=O)Cc2cccc(C)c2)N3)cc1 (stereo not drawn)	18.4 µM (active)	
CCC(C)Sc1ccc(-c2nc3cc(C)ccn3c2NC2CCCCC2)cc1 (stereo not drawn)		-10.9% (inactive)
COc1ccc2nccc(/C=C/c3ccc(N(C)C)cc3)c2c1	23.1 µM (active)	
CN(C)c1ccc(/C=C/c2ccnc3ccccc23)cc1	18.4 µM (active)	
Cc1cc2nc3c(=O)n(Cc4ccccc4)c(=O)[nH]c3nc2cc1N	0.125 µM (active)	
Cc1cc2oc3ccc(NCCCn4ccnc4)cc3c(=O)c2cc1C		-778% [at 46.1 µM, above what the read-out allows, likely interference] (inactive)
